Records with an inconclusive call do not appear. Activity calls are given as the source filed them.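 The calls were made as follows: active = every repeat run fits a falling-signal curve with half-maximal potency within ten times top tested dose; inconclusive = runs disagree, or flat moderate drop, or poor fit; inactive = every run inactive, including signal moving upward.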

This test in a line: ADP-Glo luciferase signal interference – biochemical, luminescence, cherry-picked samples, set 2, artefact control for CDK5 inhibitor project, dose response (AID 504546). The conditions noted are these: ADP-Glo detection reagent counter screen, 5 uM ADP; series mostly up to 30 µM.
With `COc1cc(C(=O)N2CCN(c3ccccn3)CC2)cc(OC)c1OC`, the compound was called inactive. As for `O=C(NNC(=O)c1cccs1)c1ccccc1`, the entry is “inactive”; as for `CC(C)C[C@H](CO)Nc1nc(N(C)c2cccc(Cl)c2)c2ncn(C(C)C)c2n1`, “inactive”; as for `NC(=S)N/N=C/c1c(O)c(Br)cc2oc3c(c12)CCCC3`, “inactive”. As for `O=C1Nc2cc(C(=O)N3CCC(N4CCCCC4)CC3)ccc2S/C1=C\c1ccccc1`, the entry is “inactive”. As for `OCCCNc1cc(-c2ccnc(Nc3cccc(Cl)c3)n2)ccn1`, the entry is “inactive”.

As to `COc1ccc2oc(C(=O)NCCC(C)C)c(C)c2c1`, the result was inactive. As for `O=C(Nc1csc(Cc2c(Cl)cccc2Cl)n1)NN1CCOCC1`, the result was inactive. As for `CC(C)n1cnc2c(Nc3cccc(Cl)c3)nc(N(CCO)CCCO)nc21`, the entry is “inactive”. Then `C=CC(=O)Nc1ccc(Nc2ccnc(Nc3ccc(N4CCN(C)CC4)cc3)n2)cc1`, with “inactive”. Then `Clc1cncc(Cl)c1N/N=C/c1ccncc1`, with “inactive”.

In the case of `COc1ccc2nc3c(cc2c1)c(NC(=O)c1cccs1)nn3CC(C)C`, the outcome was inactive. Then `S=C(c1ccc(OCc2ccccc2)cc1)N1CCCC1`, with “inactive”; and `Fc1ccccc1/C=N/Nc1ncnc2nc[nH]c12`, with “inactive”.

For `CN(C)N1C(N)=C(C#N)C(c2cccs2)C2=C1CCCC2=O` (stereo unspecified), the compound was called inactive. Then `CC(C)(C)c1ccc(C(=O)O/N=C(\N)c2ccccn2)cc1`, with “inactive”; and `CC(C)=CCNc1ncnc2c1c(C#N)cn2C1OC(CO)C(O)C1O` (stereo unspecified), with “inactive”. With `Clc1cccc(Cl)c1/C=N/Nc1c(Cl)cncc1Cl`, the call was inactive. As for `CC(C)n1cnc2c(Nc3ccc(C(=O)O)cc3)nc(Cl)nc21`, the entry is “inactive”; as for `O=C1NC(=O)C(c2ccccc2[N+](=O)[O-])=C1Nc1ccc(O)c(Cl)c1`, “inactive”.

`O=C(O)CCC(=O)NCCn1c(-c2ccccc2)csc1=Nc1ccccc1`: the compound was classed as inactive. Then `Oc1ccc(/C=N/Nc2nccnc2Cl)c(O)c1`, with “inactive”. As for `Cc1cc(C)c2nc(C(F)(F)F)c(C#N)c(N)c2c1`, the entry is “inactive”; as for `C=CCNC(=O)c1n[nH]c2c1CC(C(C)(C)CC)CC2` (stereo unspecified), “inactive”. As for `Nc1nc(Nc2cccc(F)c2)nc(NCCO)c1[N+](=O)[O-]`, the call was inactive. Then `CCCc1cc(-c2[nH]ncc2-c2ccc(C(=O)OCC)o2)c(O)cc1O`, with “inactive”. As for `COc1ccc2nc(C(F)(F)C(F)(F)F)c(C#N)c(N)c2c1`, the entry is “inactive”; as for `COc1ccc(Nc2nccc(-c3ccc(C#N)cc3)n2)cc1`, “inactive”; as for `Nc1ccc2c(c1)C(=NO)c1ccccc1-2`, “inactive”. Then `COc1ccc(C(=O)c2sc(NC(C)C)nc2N)cc1OC`, with “inactive”; and `Cc1cccc(/N=C/c2c(O)ccc3oc4c(c23)CCCC4)n1`, with “inactive”; and `COc1ccc(Nc2nc(N)c(C(=O)c3ccc(F)cc3)s2)cc1`, with “inactive”. On to `Nc1nc(Nc2ccccc2F)sc1C(=O)c1ccccc1`, for which the compound was called inactive. As for `Oc1ccc(-c2nc(-c3ccc(O)c(O)c3)cs2)cc1`, the entry is “inactive”; as for `CN1CCN(C(=O)c2ccc3c(c2)NC(=O)/C(=C/c2ccccc2)S3)CC1`, “inactive”; as for `Cc1nc(Nc2ccccc2)sc1C(=O)c1ccc(F)cc1`, “inactive”.
